SMILES strings stand for the structures. The source made the active and inactive calls.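 The calls were made as follows: active = inhibition at or above 50% relative to wild type and mutant plate controls; inactive = inhibition below 50%.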

This test can be described thus: inhibitors of Chlamydomonas gravitaxis, primary screen, whole organism, Chlamydomonas reinhardtii, WT vs cilia-less mutant, absorbance, 96-well (AID 463189).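 Also: 0% = wild type cc124 cells in DMSO and 100% = ciliumless bld1 mutant cells.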 Particulars: OD600 absorbance, 2 days, at 10 µM, stronger effect = higher value.
Broadly, the inhibition is the relative decrease from the control value, in per cent. `OC[C@H]1NC[C@@H](O)[C@@H]1O`: the inhibition is -9.59% (inactive).

As for `COc1ccc2c(c1)c(CC(=O)O)c(C)n2Cc1ccc(F)cc1`, the inhibition is 4.4% (inactive).

Regarding `N.N.N.N.N.N.N.N.N.N.N.N.N.N.O.O.[Cl-].[Cl-].[Cl-].[Cl-].[Cl-].[Cl-].[Ru+4].[Ru+5].[Ru+5]`, the inhibition was 97.5% (active).

For the compound `OC[C@H]1O[C@@H](n2cnc3c(NCCc4ccccc4)ncnc32)C(O)[C@H]1O` (stereo not given in full), the inhibition was -17% (inactive).

In the case of `CNC1(C)C2CCC(C2)C1(C)C` (stereo not given), the inhibition is 2.45% (inactive).

As for `Nc1ncnc2c1ncn2C1CCCO1` (stereo not given), the inhibition is -5.2% (inactive).

In the case of `C[C@@H](Oc1ccc(Oc2cnc3ccc(Cl)cc3n2)cc1)C(=O)O`, the inhibition was 9.86% (inactive).

`CN(C)C/C=C(/c1ccc(Br)cc1)c1cccnc1`: the inhibition is 108% (active).

`O=c1onc2n1-c1cc(Br)ccc1OC2`: the inhibition is -0.03% (inactive).

`CC1=C(/C=C/C(C)=C/C=C/C(C)=C\C(=O)O)C(C)(C)CCC1`: the inhibition was -3.51% (inactive).

For the compound `Nc1cc(Cl)c(NC2=NCCN2)c(Cl)c1`, the inhibition was -3.5% (inactive).

For the compound `Cn1cnc([N+](=O)[O-])c1Sc1ncnc2nc[nH]c12`, the inhibition was -2.23% (inactive).

As for `CCCCCCCCCCC/C=C\C(C)(C)/C=C\CCCC(=O)O`, the inhibition is -1.7% (inactive).

For `C=C[C@H]1CN2CCC1C[C@H]2[C@H](O)c1ccnc2ccc(OC)cc12` (stereo not given in full), the inhibition was -14.7% (inactive).

Regarding `C=CCN1CCc2c(cc(O)c(O)c2Cl)C(c2ccccc2)C1` (stereo not given), the inhibition was -7.02% (inactive).

Consider `Nc1ccn([C@@H]2O[C@H](CO)[C@@H](O)[C@@H]2O)c(=O)n1`, for which the inhibition was 0.194% (inactive).

On to `O=C(O)/C(=C/c1c(C(=O)O)[nH]c2cc(Cl)cc(Cl)c12)c1ccccc1`, for which the inhibition was -3.38% (inactive).

As to `O=C(O)C1=CC(=C(c2ccc(O)c(C(=O)O)c2)c2ccc(O)c(C(=O)O)c2)C=CC1=O`, the inhibition is 0.098% (inactive).

With `Nc1ccc2c3c(cccc13)C(=O)NC2=O`, the inhibition is 32.5% (inactive).

For the compound `N[C@@H](Cc1c[nH]c2ccc(O)cc12)C(=O)O`, the inhibition was 4.83% (inactive).

For `CC#CCOC(=O)c1c(C)nc2sc3c(c2c1N)CCC(O)C3` (stereo not given), the inhibition is 11.7% (inactive).

As to `Clc1ccccc1C(c1ccccc1)(c1ccccc1)n1ccnc1`, the inhibition is 96% (active).

Turning to `Clc1ccc(N2CCN(Cc3c[nH]c4ncccc34)CC2)cc1`, the inhibition is 5.9% (inactive).

As for `CC(C)NC[C@@H](O)c1ccc(O)c(O)c1`, the inhibition is 3.12% (inactive).

For `C=C[C@H]1CN2CCC1C[C@@H]2[C@@H](O)c1ccnc2ccc(OC)cc12` (stereo not given in full), the inhibition is 5.44% (inactive).

`N[C@H](C(=O)O)[C@H]1C[C@@H]1C(=O)O`: the inhibition is 2.25% (inactive).

Consider `Fc1ccc(C(OCCCc2cnc[nH]2)c2ccc(F)cc2)cc1`, for which the inhibition was -0.416% (inactive).

With `O=C(O)CP(=O)(O)O`, the inhibition was 7.76% (inactive).

Regarding `CCCCCCC/C=C\CCCCCCCCC(=O)O`, the inhibition was 9.07% (inactive).

In the case of `Cc1cc2c(cc1Cl)N(C(=O)Nc1ccnc3ccccc13)CC2`, the inhibition is -0.614% (inactive).

For the compound `CNC(=O)c1cc2c(cn1)[nH]c1ccccc12`, the inhibition is 4.1% (inactive).

In the case of `CC(C)NCC(O)c1ccc(NS(C)(=O)=O)cc1` (stereo not given), the inhibition was -0.482% (inactive).

Consider `FC(F)(F)c1cc(CO[C@H]2CCCN[C@H]2c2ccccc2)cc(C(F)(F)F)c1`, for which the inhibition was 14.5% (inactive).

In the case of `c1ccc([C@H]2CN3CCSC3=N2)cc1`, the inhibition was -1.39% (inactive).

Consider `NCCCC(N)(C(=O)O)C(F)F` (stereo not given), for which the inhibition was 3.03% (inactive).

`COc1cc2nc(N3CC=[N+](C(=O)c4ccco4)CC3)nc(N)c2cc1OC`: the inhibition is 6.38% (inactive).

With `O=[N+]([O-])c1ccc(CSc2ncnc3c2ncn3[C@@H]2O[C@H](CO)[C@H](O)C2O)cc1` (stereo not given in full), the inhibition was -2.08% (inactive).

For `COc1ccccc1N1CCN(CCCCN2C(=O)c3ccccc3C2=O)CC1`, the inhibition is 1.35% (inactive).

On to `NC(=O)c1ncn([C@@H]2O[C@H](CO)[C@@H](O)[C@H]2O)c1O`, for which the inhibition is 13.2% (inactive).

Turning to `CC1(C)CCC(NC(=O)[C@@H](N)CCC(=O)O)CC1`, the inhibition was 2.89% (inactive).
